Compounds without any hit were thinned out: in the full panel of roughly 83,000, 20% have a hit.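 Negative percent growth values reflect cell death: -40 means 40% of the cells present at the start died, and -100 means all died.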 A number with no mark means an inactive call. Calls of active or inactive are those of the source. The calls were made as follows: active = growth percent below 10; inactive = the rest.
Columns and labels:
Experiment in all cases: NCI-60 one-dose screen, 48 h (100 = growth as untreated, 0 = no growth, -100 = all killed)
Conditions in all cases: 10 µM unless noted
[1] = tested on: NCI-H23 lung
[2] = tested on: NCI-H226 lung
[3] = tested on: NCI-H322M lung
[4] = tested on: HOP-62 NSCLC
[5] = tested on: NCI-H460 lung
[6] = tested on: HOP-92 NSCLC
[7] = tested on: NCI-H522 lung
[8] = tested on: A549/ATCC NSCLC
[9] = tested on: 786-0 renal
[10] = tested on: COLO 205 colon
[11] = tested on: DU-145 prostate
[12] = tested on: K-562 leukemia
[13] = tested on: MALME-3M melanoma
[14] = tested on: MDA-MB-231 breast
[15] = tested on: RXF 393 renal
[16] = tested on: SF-268 CNS
[17] = tested on: SF-295 CNS
[18] = tested on: SF-539 CNS
[19] = tested on: UACC-257 melanoma
[20] = tested on: M14 melanoma

Q: With `Cc1cc2oc(/C=C/c3ccccc3)cc(=O)c2c(C)c1Cl` as the compound, how does the growth [1] read?
A: Its growth is 88.8%.

Q: And the growth [2]?
A: Its growth is 103%.

Q: And the growth [3]?
A: The growth was 110%.

Q: What about the growth [4] of the same compound?
A: Its growth is 103%.

Q: And the growth [5]?
A: The growth was 105%.

Q: What about the growth [6] of the same compound?
A: Its growth is 97%.

Q: And the growth [7]?
A: Its growth is 93.8%.

Q: And the growth [8]?
A: Its growth is 91.6%.

Q: What about the growth [9] of the same compound?
A: Its growth is 93.2%.

Q: And the growth [10]?
A: Its growth is 104%.

Q: What about the growth [11] of the same compound?
A: The growth was 103%.

Q: What about the growth [12] of the same compound?
A: Its growth is 118%.

Q: And the growth [13]?
A: Its growth is 94%.

Q: What about the growth [14] of the same compound?
A: The growth was 107%.

Q: And the growth [15]?
A: The growth was 98%.

Q: And the growth [16]?
A: Its growth is 102%.

Q: And the growth [17]?
A: Its growth is 96.2%.

Q: What about the growth [18] of the same compound?
A: The growth was 98.9%.

Q: What about the growth [19] of the same compound?
A: The growth was 97%.

Q: Which results are given for `COCC(=O)Oc1cc(-c2ccc(C)cc2C)c(OC(=O)COC)c(-c2ccc(C)cc2C)c1`?
A: growth [1]: 68.8%; growth [2]: 59.8%; growth [3]: 79%; growth [4]: 61.5%; growth [5]: 17.4%; growth [6]: 66.7%; growth [7]: 30.9%; growth [8]: 43.7%; growth [9]: 69.6%; growth [10]: 48.4%; growth [11]: -16.9% (active); growth [12]: 40.8%; growth [13]: 85.3%; growth [14]: 49.7%; growth [15]: 73.5%; growth [16]: 44.5%; growth [17]: 57.5%; growth [18]: 45.7%; growth [19]: 71.2%

Q: `CCN(CC)CCOc1ccc2ccc(=O)oc2c1` was tested. Which growth [1] did it give?
A: Its growth is 106%.

Q: And the growth [2]?
A: Its growth is 106%.

Q: And the growth [3]?
A: Its growth is 88.2%.

Q: What about the growth [4] of the same compound?
A: The growth was 100%.

Q: And the growth [5]?
A: Its growth is 110%.

Q: And the growth [6]?
A: Its growth is -15.1% (active).

Q: And the growth [7]?
A: The growth was 89.6%.

Q: And the growth [8]?
A: Its growth is 99.7%.

Q: What about the growth [9] of the same compound?
A: The growth was 101%.

Q: What about the growth [10] of the same compound?
A: The growth was 102%.

Q: And the growth [11]?
A: The growth was 121%.

Q: And the growth [12]?
A: The growth was 2.68% (active).

Q: And the growth [13]?
A: Its growth is 105%.

Q: What about the growth [14] of the same compound?
A: Its growth is 99.5%.

Q: What about the growth [15] of the same compound?
A: The growth was 103%.

Q: What about the growth [16] of the same compound?
A: The growth was 109%.

Q: What about the growth [17] of the same compound?
A: Its growth is 94.3%.

Q: What about the growth [18] of the same compound?
A: Its growth is 101%.

Q: And the growth [19]?
A: Its growth is 93%.

Q: `COC1C(O)CC(OC2CC(OC3CC(O[C@@H]4C(=O)c5c(cc6cc(OC7CC(OC8CC(O)C(O)C(C)O8)C(O)C(C)O7)c(C)c(O)c6c5O)CC4[C@H](OC)[C@@H](O)C(C)=O)OC(C)C3O)OC(C)C2O)OC1C` (stereo partly drawn) was tested. Which growth [1] did it give?
A: The growth was -12.1% (active).

Q: And the growth [2]?
A: The growth was -16.6% (active).

Q: What about the growth [3] of the same compound?
A: Its growth is 4.31% (active).

Q: What about the growth [4] of the same compound?
A: Its growth is -3.94% (active).

Q: What about the growth [5] of the same compound?
A: The growth was 7.99% (active).

Q: And the growth [6]?
A: Its growth is 5.01% (active).

Q: And the growth [7]?
A: The growth was -26.4% (active).

Q: What about the growth [8] of the same compound?
A: Its growth is 3.44% (active).

Q: What about the growth [9] of the same compound?
A: Its growth is 8.03% (active).

Q: And the growth [10]?
A: Its growth is -21.3% (active).

Q: What about the growth [11] of the same compound?
A: Its growth is 15.8%.

Q: And the growth [12]?
A: Its growth is 9.22% (active).

Q: And the growth [13]?
A: Its growth is -11.6% (active).

Q: What about the growth [14] of the same compound?
A: Its growth is 36.2%.

Q: And the growth [15]?
A: Its growth is -57.5% (active).

Q: What about the growth [16] of the same compound?
A: Its growth is 21.5%.

Q: And the growth [17]?
A: The growth was 8.38% (active).

Q: What about the growth [18] of the same compound?
A: Its growth is -6.81% (active).

Q: And the growth [19]?
A: The growth was -14.7% (active).

Q: How did the growth [1] turn out when `COc1cc(/C=C/C(=O)N2CCN(C(=O)c3cc(OC)c(OC)c(OC)c3)CC2)ccc1OCCCOc1cc2c(cc1OC)C(=O)N1CCC[C@H]1C=N2` was run?
A: Its growth is -13.6% (active).

Q: What about the growth [2] of the same compound?
A: The growth was -8.72% (active).

Q: What about the growth [3] of the same compound?
A: Its growth is -5.89% (active).

Q: And the growth [4]?
A: Its growth is 9.35% (active).

Q: What about the growth [5] of the same compound?
A: The growth was 6.44% (active).

Q: What about the growth [6] of the same compound?
A: The growth was -37.1% (active).

Q: And the growth [7]?
A: The growth was -54.5% (active).

Q: What about the growth [8] of the same compound?
A: The growth was 12.7%.

Q: And the growth [9]?
A: The growth was 11.7%.

Q: What about the growth [10] of the same compound?
A: The growth was -63.4% (active).

Q: What about the growth [11] of the same compound?
A: Its growth is 8.43% (active).

Q: What about the growth [12] of the same compound?
A: Its growth is 1.04% (active).

Q: And the growth [13]?
A: Its growth is -58.6% (active).

Q: And the growth [14]?
A: The growth was 9.01% (active).

Q: What about the growth [15] of the same compound?
A: Its growth is -55.4% (active).

Q: And the growth [16]?
A: The growth was 2.8% (active).

Q: What about the growth [17] of the same compound?
A: Its growth is -33.4% (active).

Q: And the growth [18]?
A: The growth was -32.3% (active).

Q: And the growth [19]?
A: The growth was -11.7% (active).

Q: What about the growth [20] of the same compound?
A: The growth was -80.2% (active).

Q: `C=C1C(=O)O[C@@H]2C3C(=C(C)CC[C@@H]12)CC1O[C@]13C` (stereo partly drawn) was tested. Which growth [1] did it give?
A: Its growth is 82.9% [6.75 µM].

Q: What about the growth [2] of the same compound?
A: The growth was 88.2% [6.75 µM].

Q: And the growth [3]?
A: Its growth is 95.8% [6.75 µM].

Q: What about the growth [4] of the same compound?
A: Its growth is 94.1% [6.75 µM].

Q: What about the growth [5] of the same compound?
A: Its growth is 101% [6.75 µM].

Q: And the growth [6]?
A: The growth was 102% [6.75 µM].

Q: And the growth [7]?
A: The growth was -52.3% [6.75 µM] (active).

Q: And the growth [8]?
A: Its growth is 90.1% [6.75 µM].

Q: And the growth [9]?
A: Its growth is 83.1% [6.75 µM].

Q: What about the growth [10] of the same compound?
A: The growth was 87% [6.75 µM].

Q: And the growth [11]?
A: The growth was 52.9% [6.75 µM].

Q: And the growth [12]?
A: Its growth is 49.6% [6.75 µM].

Q: And the growth [13]?
A: Its growth is 77.6% [6.75 µM].

Q: What about the growth [14] of the same compound?
A: Its growth is 93.5% [6.75 µM].

Q: What about the growth [15] of the same compound?
A: Its growth is 91.6% [6.75 µM].

Q: And the growth [16]?
A: Its growth is 91.2% [6.75 µM].

Q: And the growth [17]?
A: Its growth is 102% [6.75 µM].

Q: And the growth [18]?
A: The growth was 82.3% [6.75 µM].

Q: And the growth [19]?
A: Its growth is 70.4% [6.75 µM].

Q: Which growth [1] does the source give for `CC(C)n1c2ccc(Br)cc2c2c3c(c4c5ccccc5ccc4c21)C(=O)NC3=O` here?
A: The growth was 93.7%.

Q: And the growth [2]?
A: Its growth is 95.5%.

Q: And the growth [3]?
A: Its growth is 70.9%.

Q: And the growth [4]?
A: Its growth is 94.6%.

Q: What about the growth [5] of the same compound?
A: The growth was 89.9%.

Q: What about the growth [6] of the same compound?
A: The growth was 117%.

Q: And the growth [7]?
A: The growth was 71.9%.

Q: What about the growth [8] of the same compound?
A: Its growth is 98.3%.

Q: And the growth [9]?
A: Its growth is 101%.

Q: And the growth [10]?
A: Its growth is 101%.

Q: What about the growth [11] of the same compound?
A: Its growth is 84.2%.

Q: And the growth [12]?
A: Its growth is 76.4%.

Q: And the growth [13]?
A: Its growth is 105%.

Q: And the growth [14]?
A: Its growth is 110%.

Q: And the growth [15]?
A: Its growth is 98.5%.

Q: What about the growth [16] of the same compound?
A: Its growth is 88.7%.

Q: What about the growth [17] of the same compound?
A: Its growth is 101%.

Q: And the growth [18]?
A: The growth was 91.5%.

Q: What about the growth [19] of the same compound?
A: Its growth is 113%.

Q: For `COc1cc(C=C2C(=O)NC(=S)NC2=O)cc(CN2CCCC2)c1O`, which growth [1] is on record?
A: The growth was 103%.

Q: And the growth [2]?
A: Its growth is 103%.

Q: What about the growth [3] of the same compound?
A: The growth was 105%.

Q: And the growth [4]?
A: Its growth is 103%.

Q: What about the growth [5] of the same compound?
A: Its growth is 109%.

Q: And the growth [6]?
A: The growth was 92.8%.

Q: And the growth [7]?
A: Its growth is 96.4%.

Q: What about the growth [8] of the same compound?
A: Its growth is 96.6%.

Q: And the growth [9]?
A: Its growth is 102%.

Q: What about the growth [10] of the same compound?
A: Its growth is 120%.

Q: And the growth [11]?
A: The growth was 113%.

Q: And the growth [12]?
A: The growth was 108%.

Q: What about the growth [13] of the same compound?
A: Its growth is 108%.

Q: And the growth [14]?
A: The growth was 111%.

Q: And the growth [15]?
A: Its growth is 103%.

Q: And the growth [16]?
A: Its growth is 99.6%.

Q: What about the growth [17] of the same compound?
A: Its growth is 104%.

Q: And the growth [18]?
A: The growth was 101%.

Q: And the growth [19]?
A: Its growth is 98.8%.

— PubChem BioAssay (NCI)
